Source: PubChem BioAssay
This excerpt belongs to a sample that is enriched for hits.
C diff HTS – C. difficile growth inhibitors, primary screen, HTS. Clostridium difficile clinical isolate growth, OD600, 24 h; hits give low values. growth activity, negative = inhibition, % at 16 µg/mL (by protocol). 86,000 compounds, 0.25% hits. AID 1259249, 2017;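 active means mean growth activity at or below -80% and every replicate also at or below -80%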;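 further: 0% = DMSO wells and -100% = levofloxacin 16 µg/mL wells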
Active calls of the source: *; ! = not active in a repeat.

SMILES | C diff HTS
C[C@@H]1CN([C@@H](C)CO)C(=O)c2cc(NC(=O)Nc3ccc4c(c3)OCO4)ccc2O[C@@H]1CN(C)Cc1ccncc1 | 1.9
C[C@H]1CN([C@@H](C)CO)C(=O)c2cc(NC(=O)CCCCCC(=O)Nc3ccccc3N)ccc2O[C@@H]1CN(C)C(=O)Nc1ccccc1 | 3.6
CN1C(=O)c2cc(NS(=O)(=O)c3cccc(F)c3)ccc2OC[C@@H]2O[C@@H](CC(=O)NCCN3CCCCC3)CC[C@H]21 | -7.0
COc1ccc(C#Cc2ccc3c(c2)[C@H]2[C@H](CCN2C(=O)c2ccncc2)[C@@H](CO)N3)cc1 | 7.9
CC(=O)N[C@H]1CC[C@H](CCNC(=O)Nc2ccc(C(F)(F)F)cc2)O[C@H]1CO | -94.9*
O=C(C[C@@H]1CC[C@H]2[C@@H](COC[C@@H](O)CN2C(=O)Nc2ccc(C(F)(F)F)cc2)O1)NCCc1ccncc1 | -14.9
N#C[C@H]1[C@H](c2ccc(C#Cc3cccc(F)c3)cc2)[C@@H](CO)N1C(=O)C1CC1 | -6.4
C[C@@H]1CN([C@@H](C)CO)C(=O)Cc2cc(NC(=O)CCCCCC(=O)Nc3ccccc3N)ccc2O[C@H]1CN(C)S(=O)(=O)c1cn(C)cn1 | -1.4
C[C@@H]1CN([C@H](C)CO)S(=O)(=O)c2ccc(C#CC3CCCC3)cc2O[C@H]1CN(C)C(=O)Cc1ccccc1 | -10.8
C[C@@H]1CN([C@H](C)CO)C(=O)c2cc(-c3ccccc3F)cnc2O[C@H]1CN(C)C(=O)c1cnccn1 | -1.4
O=C(C[C@@H]1CC[C@H]2[C@@H](COC[C@H](O)CN2C(=O)Nc2ccc(C(F)(F)F)cc2)O1)NC1Cc2ccccc2C1 | -8.1
O=C(C[C@@H]1CC[C@@H]2[C@H](COC[C@@H](O)CN2C(=O)Nc2cc(Cl)cc(Cl)c2)O1)N1CCOCC1 | 63.3
C[C@H](CO)N1C[C@H](C)[C@H](CN(C)C(=O)Nc2ccccc2)OCCCC[C@H](C)Oc2ccc(NS(=O)(=O)c3ccc(Cl)cc3)cc2C1=O | 5.7
O=C(NCC[C@H]1CC[C@@H](NC(=O)C2CC2)[C@H](CO)O1)Nc1ccc(Cl)cc1 | -0.2
O=C(C[C@H]1CC[C@@H]2[C@H](COC[C@@H](O)CN2C(=O)Nc2cccc(Cl)c2)O1)N1CCCCC1 | 59.7
O=C(C[C@@H]1CC[C@H]2[C@@H](COC[C@@H](O)CN2C(=O)c2ccc3c(c2)OCO3)O1)NCCN1CCCC1 | -2.7
COc1cccc(C#Cc2ccc3c(c2)[C@@H]2[C@@H](CCN2C(=O)c2ccccc2F)[C@@H](CO)N3C)c1 | -97.5*
CO[C@H]1CN(C)C(=O)c2cc(NC(=O)Nc3ccc(Cl)cc3)ccc2OC[C@H](C)NC[C@@H]1C | -4.1
CN1c2ccc(Br)cc2[C@@H]2[C@@H](CCN2C(=O)Nc2ccc(F)cc2)[C@H]1CO | -98.3*
C[C@@H]1CN([C@@H](C)CO)C(=O)c2cccc(NC(=O)Nc3ccccc3)c2O[C@@H]1CN(C)Cc1ccc(-c2ccccc2)cc1 | -101.8*
CN(C)C(=O)c1cccc(-c2ccc([C@@H]3[C@@H](CO)N(C(=O)C4CCC4)[C@H]3C#N)cc2)c1 | -0.3
CN1c2ccc(Br)cc2[C@H]2[C@H](CCN2C(=O)Nc2cccc(F)c2)[C@H]1CO | 30.8
C[C@@H]1CN([C@H](C)CO)C(=O)Cc2cc(NC(=O)Nc3ccc4c(c3)OCO4)ccc2O[C@@H]1CN(C)C(=O)NC1CCCCC1 | -2.2
Cc1noc(C)c1NC(=O)Nc1ccc2c(c1)CC(=O)N([C@H](C)CO)C[C@H](C)[C@H](CN(C)Cc1ccc(C(=O)Nc3ccccc3N)cc1)O2 | 6.2
C[C@H]1CCCCO[C@H](CN(C)CC2CC2)[C@@H](C)CN([C@@H](C)CO)C(=O)c2cc(NC(=O)Nc3ccc(C(F)(F)F)cc3)ccc2O1 | -0.3
SMILES | C diff HTS
CC(=O)N[C@@H]1C=C[C@H](CC(=O)NCC2CCCCC2)O[C@@H]1CO | -5.8
O=C(Nc1ccc(Cl)cc1)N[C@@H]1CC[C@@H](CCNS(=O)(=O)c2ccccc2F)O[C@@H]1CO | 60.8
COc1ccc(C#Cc2ccc([C@H]3[C@@H](CO)N4CCCCN(C(=O)Nc5cccc(F)c5)C[C@@H]34)cc2)cc1 | -19.5
C[C@@H]1CN([C@H](C)CO)C(=O)c2cc(NC(=O)Nc3ccc(C(F)(F)F)cc3)ccc2O[C@@H](C)CCCCO[C@@H]1CN(C)CC1CCCCC1 | -62.7
CO[C@H]1CN(C)C(=O)c2cc(NC(C)=O)ccc2OC[C@H](C)N(C(=O)c2ccccn2)C[C@@H]1C | -1.7
O=C(C[C@@H]1CC[C@H]2[C@@H](COC[C@@H](O)CN2C(=O)Nc2ccc(C(F)(F)F)cc2)O1)NCC1CCCCC1 | -100.0*!
C[C@@H]1CCCCO[C@H](CN(C)CC2CC2)[C@H](C)CN([C@@H](C)CO)C(=O)c2cc(NC(=O)Nc3ccc(C(F)(F)F)cc3)ccc2O1 | 5.8
C[C@H]1CN([C@@H](C)CO)C(=O)c2cccc(NC(=O)Nc3ccc(F)cc3)c2O[C@@H]1CN(C)Cc1ccc(-c2ccccc2)cc1 | -3.5
CN(C)CC(=O)N[C@@H]1CC[C@@H](CCNC(=O)Nc2ccc(Cl)cc2)O[C@@H]1CO | 4.9
O=C(NC1CCCCC1)N1CC(=O)N2[C@H](CO)[C@@H](c3ccc(/C=C/c4ccccc4)cc3)[C@H]2C1 | -11.7
COc1ccc(S(=O)(=O)N(C)C[C@H]2Oc3ccc(NC(=O)Nc4cccc5ccccc45)cc3CC(=O)N([C@@H](C)CO)C[C@@H]2C)cc1 | -2.0
COc1ccc(NC(=O)N2CC[C@@H]3[C@H]2c2cc(Br)ccc2N(C)[C@H]3CO)cc1 | 6.9
C[C@@H]1CN([C@H](C)CO)C(=O)c2cc(C#Cc3ccncc3)cnc2O[C@@H]1CN(C)CC1CCCC1 | 5.5
C[C@@H]1CN([C@H](C)CO)C(=O)c2c(c3ccccc3n2C)-c2ccccc2CO[C@H]1CN(C)Cc1ccc2c(c1)OCO2 | -3.9
O=C(NCC[C@@H]1CC[C@@H](NC(=O)C2CC2)[C@@H](CO)O1)Nc1ccc(Cl)cc1 | -3.8
O=C(C[C@H]1CC[C@@H]2[C@H](COC[C@H](O)CN2C(=O)Nc2ccc(C(F)(F)F)cc2)O1)NCC1CCCCC1 | -102.0*!
COc1ccc(S(=O)(=O)Nc2ccc3c(c2)C(=O)N([C@H](C)CO)C[C@@H](C)[C@@H](CN(C)C)O3)cc1 | 0.9
O=C(C[C@H]1CC[C@@H]2[C@H](COC[C@H](O)CN2C(=O)Nc2cc(Cl)cc(Cl)c2)O1)N1CCOCC1 | -92.1*!
C[C@H](CO)N1C[C@H](C)[C@@H](CN(C)Cc2ccc(C(F)(F)F)cc2)Oc2c(NC(=O)Nc3ccc(F)cc3)cccc2C1=O | 3.3
COc1ccc(S(=O)(=O)N[C@H]2CC[C@@H](CCNC(=O)c3ccccc3F)O[C@H]2CO)cc1 | 1.9
CO[C@H]1CN(C)C(=O)c2ccc(NC(=O)Nc3cc(Cl)cc(Cl)c3)cc2OC[C@@H](C)NC[C@H]1C | -53.0
C[C@@H]1CN([C@H](C)CO)C(=O)Cc2cc(NC(=O)CCC(F)(F)F)ccc2O[C@H]1CN(C)S(=O)(=O)c1ccccc1 | -3.0
COc1ccccc1C#Cc1ccc2c(c1)[C@H]1NCC[C@H]1[C@@H](CO)N2 | -0.3
